TGFb inhibitor: inhibitors of TGF-b signaling; HepG2 CAGA-GFP TGF-b/SMAD3 reporter, GFP fluorescence, 18 h; TGF-beta stimulated, 500 pg/mL final; actives 1.2% (n = 410,000); Potency, µM (doses to about 46.1 µM), actives largely listed as inhibitors; also: nearly all actives have a fitted effect of over 65% in size
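GFP signal (ex488/em500-530) from TGF-beta-stimulated HEPG2 CAGA-GFP cells, 500 pg/mL final, 18 h at 37 degrees C in DMEM plus 1% FBS, normalized to unstimulated and DMSO-stimulated controls.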
Nrf2 block: inhibitors of Nrf2 signaling; actives 2.1% (n = 360,000); AID 504444; Potency, µM (doses to about 46 µM), most hits filed as inhibitors; A549 ARE-Fluc reporter, luciferase luminescence, 18-24 h; also: nearly all actives have a fitted effect of over 60% in size
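In this cell-based qHTS, ARE-driven firefly luciferase in A549 cells reports Nrf2 activity; the luminescent signal after BugLite lysis is the measured value, with a prior CellTiter-Fluor read for cell health.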
A549 viability: counter-screen for Nrf2 inhibitors: cytotoxicity in A549 cells | A549 ARE-Fluc cells, CellTiter-Fluor viability, 18-24 h | Potency, µM (titrated, usually from 46 µM), usual class: inhibitors | actives 0.16% (n = 390,000)
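A549 ARE_Fluc cells in 5% FBS OPTI-MEM were exposed to compounds in concentration-response for 18-24 h at 37 deg C. Viability was read by CellTiter-Fluor fluorescence (Ex 405/Em 525) after 30 min, before the luciferase read.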
Nrf2 activator: Nrf2 pathway activation | AREc32 ARE-luciferase reporter (MCF7-derived line), luminescence, 24 h | Potency, µM (titrated, usually from 46.1 µM), usual class: activators | actives 0.31% (n = 410,000) | AID 624171; also: nearly all actives have a fitted effect of over 65% in size
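Luciferase luminescence (Steady-Glo, 30 min at room temperature) served as the read-out of ARE activation in AREc32 cells treated with compounds for 24 hr at 37 deg C.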
HepG2 viability: counter-screen for TGF-b inhibitors: cytotoxicity in HepG2 cells. HepG2 CAGA-GFP viability, ATP luminescence, 18 h. Potency, µM (series often up to 46.1 µM), most hits filed as cytotoxic. actives 0.76% (n = 410,000). AID 588856
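CellTiter-Glo luminescence gave cytotoxicity after 18 hours at 37 degrees C. The cells were HepG2 CAGA-GFP in 1% FBS DMEM, stimulated with 500 pg/mL TGF-beta after compound addition. %Activity was normalised to no-cell wells (complete cell-killing) and DMSO (no toxicity), and curves were fitted and classified.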
Each line names hits and unclear results; the compound was inactive in the other large screens. Hits are enriched below; roughly 3.6% of the tested compounds scored in any of these assays. Calls follow the shape of the dose curve; as a rule, active = well fitted curve in the direction sought with a large enough effect; inconclusive = small, poorly fitted or top-dose-only effect, or another doubt; inactive = no such curve, though single readings can be large; an effect the other way counts as inactive or inconclusive.

COCCCNC(=O)c1ccc2c3c(onc13)-c1ccccc1C2=O	TGFb inhibitor 3.16µM, Nrf2 block inconclusive, A549 viability inconclusive
O=S(=O)(c1c(F)cccc1F)N1CCN(Cc2c(O)ccc3ccccc23)CC1	Nrf2 activator inconclusive
O=C1CC(c2cccc(Cl)c2)c2cc3c(cc2N1)CCC3 (stereo unspecified)	TGFb inhibitor 10µM
COc1ccccc1C(=O)NCC(=O)NCCCN1CCOCC1	none
COc1ccc(N2CCN(CCCNC(=O)C3CCC(CNc4nc(=S)[nH]c5ccccc45)CC3)CC2)cc1 (stereo unspecified)	Nrf2 block 6.5µM, A549 viability inconclusive
CCN(CC)S(=O)(=O)c1ccc(C(=O)NC(=S)N2CCN(c3ccccc3O)CC2)cc1	none (no result: Nrf2 block, A549 viability)
OC(c1cccc(OCc2ccccc2)c1)c1nnc(-c2ccccc2)o1 (stereo unspecified)	TGFb inhibitor inconclusive, Nrf2 block inconclusive
COc1ccc(C(=O)/C=C/C(=O)N(Cc2ccccc2)C(C(=O)NC2CCCCC2)c2ccncc2)c(O)c1 (stereo unspecified)	TGFb inhibitor inconclusive
Cc1cccc(C)c1NC(=O)C1CCN(S(=O)(=O)c2cccc3nsnc23)CC1	none
CN1CCN(C(=O)CCN2C(=O)/C(=C\c3ccccc3F)SC2=S)CC1	TGFb inhibitor inconclusive, Nrf2 block inconclusive, A549 viability 23.1µM
Cn1c(NC(=O)c2ccc(Br)o2)cc(=O)n(C)c1=O	Nrf2 activator 11µM (no result: Nrf2 block)
CC1=NN(C(=O)c2ccc(Cn3cc(Br)c([N+](=O)[O-])n3)o2)C(O)(C(F)(F)F)C1 (stereo unspecified)	TGFb inhibitor inconclusive
CC1CCN(C(=O)COC(=O)c2ccc(F)c(S(=O)(=O)N3CCOCC3)c2)CC1	none
COc1ccc(S(=O)(=O)Nc2ccc3c(c2)N(C(C)=O)CCC3)cc1OC	none
Cn1c(=O)c2c3c(sc2n2c(SCC(N)=O)nnc12)CC(C(C)(C)C)CC3 (stereo unspecified)	HepG2 viability 12.6µM
CN1CCN(C2=C(NS(=O)(=O)c3cccs3)C(=O)c3ccccc3C2=O)CC1	TGFb inhibitor inconclusive, Nrf2 block inconclusive
C=CCOC(=O)C1=C(C)NC(SCC)=C(C#N)C1c1ccc(Cl)cc1 (stereo unspecified)	TGFb inhibitor 12.6µM, Nrf2 block 20.6µM, A549 viability inconclusive
Cc1ccc(/C=C2\SC(=S)N(CCC(=O)NCCCN3CCOCC3)C2=O)cc1	Nrf2 block inconclusive, A549 viability 15µM, Nrf2 activator inconclusive
CCN(CC(=O)Nc1ccc2c(c1)OCCO2)Cc1cc(=O)oc2c(C)c(C)ccc12	none
CS(=O)(=O)N1CCc2cc(-c3csc(NC(=O)Cc4ccccc4)n3)ccc21	TGFb inhibitor inconclusive, Nrf2 block 20.6µM
COc1ccc(N(C(=O)c2ccncc2)S(=O)(=O)c2ccc3c4c(cccc24)C(=O)N3C)cc1	TGFb inhibitor inconclusive, Nrf2 block inconclusive
CCOc1ccc(N(C)S(=O)(=O)c2ccc(C)c(C(=O)NCc3cccs3)c2)cc1	Nrf2 block 16µM
CCc1nc(NC(C)C)c2oc3ccccc3c2n1	TGFb inhibitor inconclusive
CCOCCCNC(=O)/C(C#N)=C/c1cc(OC)c(O)c([N+](=O)[O-])c1	A549 viability 18.4µM
CC1=NN(c2ccccc2)C(=O)/C1=C\C=C\c1ccccc1	TGFb inhibitor 8.9µM, Nrf2 activator inconclusive
O=C(CN1C(=O)COc2ccc(S(=O)(=O)N3CCCCCC3)cc21)NCc1ccc(Cl)cc1	TGFb inhibitor 10µM (no result: Nrf2 block)
Cc1csc(NC(=O)C2CCCN(S(=O)(=O)c3ccc(Br)s3)C2)n1 (stereo unspecified)	TGFb inhibitor 17.8µM (no result: Nrf2 block)
Cc1c(CC(=O)NCCCC(=O)O)c(=O)oc2cc3c(cc12)CCC(C)(C)O3	Nrf2 block 18.4µM
Cc1ccc(C(=O)CN2C(=O)c3ccccc3S2(=O)=O)cc1	Nrf2 block 21µM
CCN1C(=C(C#N)C#N)C=Cc2cc(C)ccc21	none
COc1cccc(NC(=S)NC(C)c2ccc(OC)c(OC)c2)c1 (stereo unspecified)	none
COc1cc(CN(C(=O)c2ccc(OC(C)C)cc2)c2ccccn2)cc(OC)c1OC	Nrf2 block 5.2µM
CCS(=O)(=O)c1c([N+](=O)[O-])ncn1C	TGFb inhibitor 18µM, Nrf2 block inconclusive
CCOC(=O)N1CCN(C(=O)CCc2ccc(S(=O)(=O)NC(C)C)cc2)CC1	none
CCOC(=O)CN(C)Cc1cn[nH]c1-c1ccc2cc(OC)ccc2c1	none
COc1ccc(OCC(=O)N2CCN(c3cccc(C(F)(F)F)c3)CC2)cc1	none
COc1c(CC=C(C)C)cc(C2CC(=O)c3c(O)cc(O)cc3O2)c(CC=C(C)C)c1O (stereo unspecified)	TGFb inhibitor inconclusive
CC1CCN(Cc2c(C(=O)N/N=C/c3ccc(OC(C)C)cc3)nnn2-c2nonc2N)CC1	Nrf2 block 23.1µM, A549 viability inconclusive
CC(C)c1csc(CN2CCCC(CNC(=O)c3cccc4ccccc34)C2)n1 (stereo unspecified)	TGFb inhibitor inconclusive, Nrf2 block 16µM
CC1(c2nnc(-c3ccncc3)o2)CC(c2c(Cl)cccc2Cl)=NO1 (stereo unspecified)	none
C#CCNC(=O)C1=C[C@H](c2coc3ccccc3c2=O)C[C@H](OCc2ccc(CO)cc2)O1	none
Oc1ccc(C[C@H]2CNC(=S)N2CC2CCCN2C[C@H](Cc2ccc(O)cc2)N2C[C@H](Cc3ccccc3)N(CCc3ccccc3)C2=S)cc1 (stereo partly specified)	TGFb inhibitor inconclusive, Nrf2 block 21µM
c1ccc(CN2CCC(Nc3ncnc4sccc34)CC2)cc1	none
Cc1ccc(NC(=O)CSc2ccccc2NC(=O)c2ccccc2Cl)cc1Cl	TGFb inhibitor inconclusive, Nrf2 block 25.9µM, A549 viability inconclusive

Compound activity deposited in PubChem BioAssay by National Center for Advancing Translational Sciences (NCATS).
